Source: the supplement of paper PMC4466140

Tests used:
Assay in all cases: SPOT peptide array binding signal intensity (averaged, normalized) (arbitrary units (background-subtracted, floor 0; scale differs between SH3 domains)); higher = stronger binding of the SH3 domain to the peptide
CaNbp2 = molecular target: CaNbp2
In short: (§1)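 Detection of bound protein relied on anti-GST antibody, an HRP anti-mouse secondary and luminol, with imaging and quantification in Genespotter. The bound protein was GST-fused SH3 domains from four yeast species, incubated at 10 μg/ml overnight at 4°C in TBS-based blocking buffer on cellulose membranes carrying synthetic 15-mer peptides with cysteines replaced by serines. Binding signal is normalized, background-subtracted spot intensity averaged over replicates, in arbitrary units that differ between domains.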

CaRvs167 = molecular target: CaRvs167
In short: as §1

CaRvs167-3 = molecular target: CaRvs167-3
In short: as §1

CaSho1 = molecular target: CaSho1
In short: as §1

CaSla1-D1-D2 = molecular target: CaSla1-D1-D2
In short: as §1

CaSla1-D3 = molecular target: CaSla1-D3
In short: as §1

ScAbp1 = molecular target: ScAbp1
In short: as §1

ScBbc1 = molecular target: ScBbc1
In short: as §1

ScBem1-D1 = molecular target: ScBem1-D1
In short: as §1

ScBzz1-D1 = molecular target: ScBzz1-D1
In short: as §1

ScBzz1-D2 = molecular target: ScBzz1-D2
In short: as §1

ScCyk3 = molecular target: ScCyk3
In short: as §1

ScFus1 = molecular target: ScFus1
In short: as §1

ScHof1 = molecular target: ScHof1
In short: as §1

ScHse1 = molecular target: ScHse1
In short: as §1

ScLsb1 = molecular target: ScLsb1
In short: as §1

ScLsb2 = molecular target: ScLsb2
In short: as §1

ScLsb3 = molecular target: ScLsb3
In short: as §1

ScLsb4 = molecular target: ScLsb4
In short: as §1

ScMyo3 = molecular target: ScMyo3
In short: as §1

ScMyo5 = molecular target: ScMyo5
In short: as §1

ScNbp2 = molecular target: ScNbp2
In short: as §1

ScPex13 = molecular target: ScPex13
In short: as §1

ScRvs167 = molecular target: ScRvs167
In short: as §1

ScSho1 = molecular target: ScSho1
In short: as §1

ScSla1-D1-D2 = molecular target: ScSla1-D1-D2
In short: as §1

ScSla1-D3 = molecular target: ScSla1-D3
In short: as §1

SpAbp1-D1 = molecular target: SpAbp1-D1
In short: as §1

SpBbc1 = molecular target: SpBbc1
In short: as §1

SpBzz1-D1 = molecular target: SpBzz1-D1
In short: as §1

SpBzz1-D2 = molecular target: SpBzz1-D2
In short: as §1

SpCyk3 = molecular target: SpCyk3
In short: as §1

SpHof1 = molecular target: SpHof1
In short: as §1

SpHof1-2 = molecular target: SpHof1-2
In short: as §1

SpHof1-3 = molecular target: SpHof1-3
In short: as §1

SpHse1 = molecular target: SpHse1
In short: as §1

SpLsb1 = molecular target: SpLsb1
In short: as §1

SpLsb4 = molecular target: SpLsb4
In short: as §1

SpMyo1 = molecular target: SpMyo1
In short: as §1

SpNbp2 = molecular target: SpNbp2
In short: as §1

SpPex13 = molecular target: SpPex13
In short: as §1

SpRvs167 = molecular target: SpRvs167
In short: as §1

SpSla1-D1-D2 = molecular target: SpSla1-D1-D2
In short: as §1

SpSla1-D3 = molecular target: SpSla1-D3
In short: as §1

AgAbp1 = molecular target: AgAbp1
In short: as §1

AgBbc1 = molecular target: AgBbc1
In short: as §1

AgBem1-D1 = molecular target: AgBem1-D1
In short: as §1

AgBzz1-D1 = molecular target: AgBzz1-D1
In short: as §1

AgBzz1-D2 = molecular target: AgBzz1-D2
In short: as §1

AgCyk3 = molecular target: AgCyk3
In short: as §1

AgFus1 = molecular target: AgFus1
In short: as §1

AgHof1 = molecular target: AgHof1
In short: as §1

AgHse1 = molecular target: AgHse1
In short: as §1

AgLsb1 = molecular target: AgLsb1
In short: as §1

AgLsb4 = molecular target: AgLsb4
In short: as §1

AgMyo5 = molecular target: AgMyo5
In short: as §1

AgNbp2 = molecular target: AgNbp2
In short: as §1

AgRvs167 = molecular target: AgRvs167
In short: as §1

AgSho1 = molecular target: AgSho1
In short: as §1

AgSla1-D1-D2 = molecular target: AgSla1-D1-D2
In short: as §1

AgSla1-D3 = molecular target: AgSla1-D3
In short: as §1

CaAbp1-D1 = molecular target: CaAbp1-D1
In short: as §1

CaAbp1-D2 = molecular target: CaAbp1-D2
In short: as §1

CaBbc1 = molecular target: CaBbc1
In short: as §1

CaBem1-D1 = molecular target: CaBem1-D1
In short: as §1

CaBzz1-D1 = molecular target: CaBzz1-D1
In short: as §1

CaBzz1-D2 = molecular target: CaBzz1-D2
In short: as §1

CaCyk3 = molecular target: CaCyk3
In short: as §1

CaFus1 = molecular target: CaFus1
In short: as §1

CaHof1 = molecular target: CaHof1
In short: as §1

CaHse1 = molecular target: CaHse1
In short: as §1

CaLsb1 = molecular target: CaLsb1
In short: as §1

CaLsb4 = molecular target: CaLsb4
In short: as §1

CaMyo5 = molecular target: CaMyo5
In short: as §1

VGFRLALKFPSRITG
SPOT peptide array binding signal intensity (CaNbp2): 2320
SPOT peptide array binding signal intensity (CaRvs167): 703
SPOT peptide array binding signal intensity (CaRvs167-3): 2360
SPOT peptide array binding signal intensity (CaSho1): 3450
SPOT peptide array binding signal intensity (CaSla1-D1-D2): 108
SPOT peptide array binding signal intensity (CaSla1-D3): 782
SPOT peptide array binding signal intensity (ScAbp1): 137
SPOT peptide array binding signal intensity (ScBbc1): 11.5
SPOT peptide array binding signal intensity (ScBem1-D1): 60
SPOT peptide array binding signal intensity (ScBzz1-D1): 188
SPOT peptide array binding signal intensity (ScBzz1-D2): 649
SPOT peptide array binding signal intensity (ScCyk3): 137
SPOT peptide array binding signal intensity (ScFus1): 3260
SPOT peptide array binding signal intensity (ScHof1): 7.5
SPOT peptide array binding signal intensity (ScHse1): 3980
SPOT peptide array binding signal intensity (ScLsb1): 12
SPOT peptide array binding signal intensity (ScLsb2): 38
SPOT peptide array binding signal intensity (ScLsb3): 1230
SPOT peptide array binding signal intensity (ScLsb4): 152
SPOT peptide array binding signal intensity (ScMyo3): 8.5
SPOT peptide array binding signal intensity (ScMyo5): 26.5
SPOT peptide array binding signal intensity (ScNbp2): 1400
SPOT peptide array binding signal intensity (ScPex13): 67.8
SPOT peptide array binding signal intensity (ScRvs167): 180
SPOT peptide array binding signal intensity (ScSho1): 3930
SPOT peptide array binding signal intensity (ScSla1-D1-D2): 561
SPOT peptide array binding signal intensity (ScSla1-D3): 246
SPOT peptide array binding signal intensity (SpAbp1-D1): 658
SPOT peptide array binding signal intensity (SpBbc1): 97.5
SPOT peptide array binding signal intensity (SpBzz1-D1): 1110
SPOT peptide array binding signal intensity (SpBzz1-D2): 111
SPOT peptide array binding signal intensity (SpCyk3): 75
SPOT peptide array binding signal intensity (SpHof1): 620
SPOT peptide array binding signal intensity (SpHof1-2): 179
SPOT peptide array binding signal intensity (SpHof1-3): 2110
SPOT peptide array binding signal intensity (SpHse1): 1790
SPOT peptide array binding signal intensity (SpLsb1): 40.5
SPOT peptide array binding signal intensity (SpLsb4): 913
SPOT peptide array binding signal intensity (SpMyo1): 41
SPOT peptide array binding signal intensity (SpNbp2): 2320
SPOT peptide array binding signal intensity (SpPex13): 578
SPOT peptide array binding signal intensity (SpRvs167): 161
SPOT peptide array binding signal intensity (SpSla1-D1-D2): 17
SPOT peptide array binding signal intensity (SpSla1-D3): 260

QHQQRQPKRPKRYSL
SPOT peptide array binding signal intensity (AgAbp1): 147
SPOT peptide array binding signal intensity (AgBbc1): 293
SPOT peptide array binding signal intensity (AgBem1-D1): 112
SPOT peptide array binding signal intensity (AgBzz1-D1): 55.5
SPOT peptide array binding signal intensity (AgBzz1-D2): 19
SPOT peptide array binding signal intensity (AgCyk3): 11
SPOT peptide array binding signal intensity (AgFus1): 98.5
SPOT peptide array binding signal intensity (AgHof1): 34.5
SPOT peptide array binding signal intensity (AgHse1): 353
SPOT peptide array binding signal intensity (AgLsb1): 15
SPOT peptide array binding signal intensity (AgLsb4): 151
SPOT peptide array binding signal intensity (AgMyo5): 1.5
SPOT peptide array binding signal intensity (AgNbp2): 654
SPOT peptide array binding signal intensity (AgRvs167): 6
SPOT peptide array binding signal intensity (AgSho1): 12
SPOT peptide array binding signal intensity (AgSla1-D1-D2): 288
SPOT peptide array binding signal intensity (AgSla1-D3): 3.5
SPOT peptide array binding signal intensity (CaAbp1-D1): 1050
SPOT peptide array binding signal intensity (CaAbp1-D2): 639
SPOT peptide array binding signal intensity (CaBbc1): 792
SPOT peptide array binding signal intensity (CaBem1-D1): 20
SPOT peptide array binding signal intensity (CaBzz1-D1): 59
SPOT peptide array binding signal intensity (CaBzz1-D2): 94
SPOT peptide array binding signal intensity (CaCyk3): 211
SPOT peptide array binding signal intensity (CaFus1): 126
SPOT peptide array binding signal intensity (CaHof1): 2
SPOT peptide array binding signal intensity (CaHse1): 175
SPOT peptide array binding signal intensity (CaLsb1): 2.5
SPOT peptide array binding signal intensity (CaLsb4): 1810
SPOT peptide array binding signal intensity (CaMyo5): 12
SPOT peptide array binding signal intensity (CaNbp2): 492
SPOT peptide array binding signal intensity (CaRvs167): 18.5
SPOT peptide array binding signal intensity (CaRvs167-3): 38.2
SPOT peptide array binding signal intensity (CaSho1): 56.5
SPOT peptide array binding signal intensity (CaSla1-D1-D2): 558
SPOT peptide array binding signal intensity (CaSla1-D3): 26.2
SPOT peptide array binding signal intensity (ScAbp1): 43
SPOT peptide array binding signal intensity (ScBbc1): 251
SPOT peptide array binding signal intensity (ScBem1-D1): 14
SPOT peptide array binding signal intensity (ScBzz1-D1): 9
SPOT peptide array binding signal intensity (ScBzz1-D2): 12
SPOT peptide array binding signal intensity (ScCyk3): 216
SPOT peptide array binding signal intensity (ScFus1): 54.5
SPOT peptide array binding signal intensity (ScHof1): ≤ 0
SPOT peptide array binding signal intensity (ScHse1): 409
SPOT peptide array binding signal intensity (ScLsb1): 25.8
SPOT peptide array binding signal intensity (ScLsb2): 45
SPOT peptide array binding signal intensity (ScLsb3): 1410
SPOT peptide array binding signal intensity (ScLsb4): 140
SPOT peptide array binding signal intensity (ScMyo3): 4.25
SPOT peptide array binding signal intensity (ScMyo5): 7.75
SPOT peptide array binding signal intensity (ScNbp2): 620
SPOT peptide array binding signal intensity (ScPex13): 88.8
SPOT peptide array binding signal intensity (ScRvs167): 129
SPOT peptide array binding signal intensity (ScSho1): 196
SPOT peptide array binding signal intensity (ScSla1-D1-D2): 372
SPOT peptide array binding signal intensity (ScSla1-D3): 22.2
SPOT peptide array binding signal intensity (SpAbp1-D1): 426
SPOT peptide array binding signal intensity (SpBbc1): 31
SPOT peptide array binding signal intensity (SpBzz1-D1): 250
SPOT peptide array binding signal intensity (SpBzz1-D2): 1.5
SPOT peptide array binding signal intensity (SpCyk3): 10.5
SPOT peptide array binding signal intensity (SpHof1): 81
SPOT peptide array binding signal intensity (SpHof1-2): 18.8
SPOT peptide array binding signal intensity (SpHof1-3): 169
SPOT peptide array binding signal intensity (SpHse1): 75.2
SPOT peptide array binding signal intensity (SpLsb1): 73.8
SPOT peptide array binding signal intensity (SpLsb4): 2350
SPOT peptide array binding signal intensity (SpMyo1): 7.75
SPOT peptide array binding signal intensity (SpNbp2): 267
SPOT peptide array binding signal intensity (SpPex13): 12
SPOT peptide array binding signal intensity (SpRvs167): 26.8
SPOT peptide array binding signal intensity (SpSla1-D1-D2): ≤ 0
SPOT peptide array binding signal intensity (SpSla1-D3): 6
